Experimental data taken from the supplement of paper PMC10849652.
Of roughly 7,900 targets only a part is listed; those with a hit were picked by preference. About 0.6% of all pairs of compound and target were hits. Unmarked numbers belong to inactive results.

Key:
Assay in all cases: log2 fold change, soluble protein after heating vs DMSO (PISA); higher = thermal stabilisation; K562 cells, 10 uM, 30 min; active = over 0.2 and 3.5 SD of the protein, either way, in both replicates (recomputed)
[1] = compound: C1COCCN1CCN2C3=CC=CC=C3N=C2NC(=O)C4=CC(=CC=C4)[N+](=O)[O-] [IRAK-1-4 Inhibitor I]
Summary of the method: (§1)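 Quantification of soluble protein used TMTpro 16plex LC-MS/MS, with channel sums equalised. Samples were the supernatant after 21,000xg for 90 min of pooled aliquots from K562 cells (2×10^6 cells/mL) treated with 10 μM compound for 30 min, heated for 3 min over 48°C-58°C, and extracted in PBS with 0.5% NP-40 at 4°C. Values, from duplicates, describe thermal stability against control samples on a log2 fold-change scale.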

[2] = compound: C=CC(=O)N1CCC[C@@H](n2nc(-c3ccc(Oc4ccccc4)cc3)c3c(N)ncnc32)C1 [ibrutinib]
Summary of the method: as §1

[3] = compound: CC(=O)c1cnc2ccc(-c3cc(Cl)c(O)c(Cl)c3)nc2c1N[C@H]1CC[C@H](CN(C)C)CC1
Summary of the method: as §1

[4] = compound: CC(C)(C)Cn1c(N)nc2ccc(-c3[nH]c(C(C)(C)C)nc3-c3ccc(F)cc3)nc21 [ralimetinib]
Summary of the method: as §1

[5] = compound: CC(C)(O)CC(=O)NCCn1ccc2ncnc(Nc3ccc(Oc4cccc(C(F)(F)F)c4)c(Cl)c3)c21
Summary of the method: as §1

[6] = compound: CC(C)C1=C2N=C(C=C(N2N=C1)NCC3=CC=CC=C3)NCCCCCCN
Summary of the method: as §1

[7] = compound: CC(C)C[C@@H](C=O)NC(=O)[C@H](CC(C)C)NC(=O)[C@H](CC(C)C)NC(=O)OCc1ccccc1
Summary of the method: as §1

[8] = compound: CC(C)N(C[C@H]1O[C@@H](n2cnc3c(N)ncnc32)[C@H](O)[C@@H]1O)[C@H]1C[C@@H](CCc2nc3cc(C(C)(C)C)ccc3[nH]2)C1 [pinometostat]
Summary of the method: as §1

[9] = compound: CC1=C(C(CC(=O)N1)C2=CC=C(C=C2)C(F)(F)F)C(=O)NC3=C(C=C4C(=C3)C=NN4)F
Summary of the method: as §1

[10] = compound: CC1=C(C2=C(C=C1)C(=O)C3=CC=CC=C3N2CCCN)C
Summary of the method: as §1

UniProt O94925, sequence (O94925 whole entry, looked up): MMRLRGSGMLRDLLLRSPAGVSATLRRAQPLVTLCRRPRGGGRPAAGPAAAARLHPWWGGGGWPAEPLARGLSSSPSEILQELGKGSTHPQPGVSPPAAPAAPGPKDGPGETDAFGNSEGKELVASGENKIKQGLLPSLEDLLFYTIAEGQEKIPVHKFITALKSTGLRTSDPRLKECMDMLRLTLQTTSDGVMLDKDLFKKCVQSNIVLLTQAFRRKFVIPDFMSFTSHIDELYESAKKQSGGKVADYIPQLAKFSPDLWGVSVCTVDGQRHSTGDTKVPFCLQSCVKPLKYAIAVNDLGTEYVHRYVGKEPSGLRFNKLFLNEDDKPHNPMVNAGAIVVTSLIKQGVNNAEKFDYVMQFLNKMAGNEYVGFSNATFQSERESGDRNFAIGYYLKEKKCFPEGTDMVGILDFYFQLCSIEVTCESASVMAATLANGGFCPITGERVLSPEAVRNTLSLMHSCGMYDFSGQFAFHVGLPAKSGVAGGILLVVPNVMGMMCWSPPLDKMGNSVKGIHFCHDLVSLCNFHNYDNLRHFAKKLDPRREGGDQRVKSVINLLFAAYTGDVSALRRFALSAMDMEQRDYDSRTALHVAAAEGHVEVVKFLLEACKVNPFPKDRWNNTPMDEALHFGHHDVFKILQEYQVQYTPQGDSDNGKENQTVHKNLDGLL
UniProt P52655, sequence (P52655 whole entry, looked up): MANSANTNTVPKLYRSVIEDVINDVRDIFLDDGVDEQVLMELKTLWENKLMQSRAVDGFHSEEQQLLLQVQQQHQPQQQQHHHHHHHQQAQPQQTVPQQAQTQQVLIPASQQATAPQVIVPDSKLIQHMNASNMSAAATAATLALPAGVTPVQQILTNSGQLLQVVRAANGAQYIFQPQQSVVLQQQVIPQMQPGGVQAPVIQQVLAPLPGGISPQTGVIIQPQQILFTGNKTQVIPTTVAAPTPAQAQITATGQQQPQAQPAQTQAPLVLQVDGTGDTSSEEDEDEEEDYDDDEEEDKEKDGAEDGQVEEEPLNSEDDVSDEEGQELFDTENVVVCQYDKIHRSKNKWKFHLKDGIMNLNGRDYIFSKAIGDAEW
UniProt Q86YM7, sequence (Q86YM7 whole entry, looked up): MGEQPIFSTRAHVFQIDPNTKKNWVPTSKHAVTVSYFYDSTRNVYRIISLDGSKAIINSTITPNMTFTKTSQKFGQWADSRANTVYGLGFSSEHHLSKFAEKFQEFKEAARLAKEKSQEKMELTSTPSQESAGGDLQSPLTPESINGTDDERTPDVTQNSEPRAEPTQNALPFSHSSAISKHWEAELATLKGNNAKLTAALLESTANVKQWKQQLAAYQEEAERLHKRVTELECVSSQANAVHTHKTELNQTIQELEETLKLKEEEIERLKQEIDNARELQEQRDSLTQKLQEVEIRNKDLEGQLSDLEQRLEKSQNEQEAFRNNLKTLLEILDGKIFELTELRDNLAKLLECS
UniProt Q04446, sequence (Q04446 whole entry, looked up): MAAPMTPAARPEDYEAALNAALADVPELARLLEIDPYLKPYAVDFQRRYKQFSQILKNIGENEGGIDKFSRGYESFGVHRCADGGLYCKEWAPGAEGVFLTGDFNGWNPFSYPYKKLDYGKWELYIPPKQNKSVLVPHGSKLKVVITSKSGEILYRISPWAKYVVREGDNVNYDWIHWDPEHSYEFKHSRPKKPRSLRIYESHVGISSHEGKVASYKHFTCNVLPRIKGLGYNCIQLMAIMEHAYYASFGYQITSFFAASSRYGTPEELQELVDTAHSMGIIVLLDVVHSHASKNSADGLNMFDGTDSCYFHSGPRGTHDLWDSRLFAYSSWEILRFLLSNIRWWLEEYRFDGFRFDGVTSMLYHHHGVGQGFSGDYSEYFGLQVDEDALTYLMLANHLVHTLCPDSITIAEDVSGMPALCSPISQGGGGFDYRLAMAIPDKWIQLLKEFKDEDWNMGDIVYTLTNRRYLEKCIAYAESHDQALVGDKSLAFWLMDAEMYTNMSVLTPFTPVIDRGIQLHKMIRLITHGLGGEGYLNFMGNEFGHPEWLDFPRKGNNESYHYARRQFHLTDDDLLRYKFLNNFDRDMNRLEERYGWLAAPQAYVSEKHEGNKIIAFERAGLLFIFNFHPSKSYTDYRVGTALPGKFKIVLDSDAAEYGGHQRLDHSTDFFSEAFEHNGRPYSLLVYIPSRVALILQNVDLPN
UniProt Q8NB37, sequence (Q8NB37 whole entry, looked up): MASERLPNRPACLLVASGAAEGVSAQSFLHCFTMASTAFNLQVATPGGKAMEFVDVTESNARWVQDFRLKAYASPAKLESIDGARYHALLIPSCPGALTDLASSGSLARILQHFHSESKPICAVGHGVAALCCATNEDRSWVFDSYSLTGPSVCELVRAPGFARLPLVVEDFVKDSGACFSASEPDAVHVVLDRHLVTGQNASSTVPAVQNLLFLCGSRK
UniProt P01112, sequence (P01112 whole entry, looked up): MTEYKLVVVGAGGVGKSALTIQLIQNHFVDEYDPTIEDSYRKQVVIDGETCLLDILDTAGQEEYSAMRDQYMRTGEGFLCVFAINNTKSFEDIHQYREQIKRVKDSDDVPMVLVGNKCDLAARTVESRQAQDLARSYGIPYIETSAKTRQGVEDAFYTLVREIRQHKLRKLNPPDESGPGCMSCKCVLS
UniProt P00390, sequence (P00390 whole entry, looked up): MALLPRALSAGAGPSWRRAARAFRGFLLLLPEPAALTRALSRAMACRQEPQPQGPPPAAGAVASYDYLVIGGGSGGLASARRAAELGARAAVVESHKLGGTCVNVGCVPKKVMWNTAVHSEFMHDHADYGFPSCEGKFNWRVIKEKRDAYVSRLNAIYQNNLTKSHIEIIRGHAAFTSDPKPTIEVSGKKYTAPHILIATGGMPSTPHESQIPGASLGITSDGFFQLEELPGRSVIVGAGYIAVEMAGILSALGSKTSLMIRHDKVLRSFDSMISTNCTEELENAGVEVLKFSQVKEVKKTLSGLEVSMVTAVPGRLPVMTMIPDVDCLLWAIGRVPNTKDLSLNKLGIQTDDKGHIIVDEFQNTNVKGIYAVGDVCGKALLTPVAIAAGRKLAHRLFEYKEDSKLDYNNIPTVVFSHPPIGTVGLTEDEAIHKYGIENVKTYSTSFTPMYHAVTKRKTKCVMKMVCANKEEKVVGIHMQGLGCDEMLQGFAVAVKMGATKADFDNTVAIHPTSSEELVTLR
UniProt P29084, sequence (P29084 whole entry, looked up): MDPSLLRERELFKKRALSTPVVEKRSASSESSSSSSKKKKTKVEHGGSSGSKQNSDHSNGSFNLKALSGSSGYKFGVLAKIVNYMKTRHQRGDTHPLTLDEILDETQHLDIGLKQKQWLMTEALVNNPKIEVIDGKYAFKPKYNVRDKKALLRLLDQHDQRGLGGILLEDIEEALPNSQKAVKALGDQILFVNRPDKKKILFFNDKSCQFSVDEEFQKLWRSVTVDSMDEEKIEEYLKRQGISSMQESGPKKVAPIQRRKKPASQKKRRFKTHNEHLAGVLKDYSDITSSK
UniProt P37268, sequence (P37268 whole entry, looked up): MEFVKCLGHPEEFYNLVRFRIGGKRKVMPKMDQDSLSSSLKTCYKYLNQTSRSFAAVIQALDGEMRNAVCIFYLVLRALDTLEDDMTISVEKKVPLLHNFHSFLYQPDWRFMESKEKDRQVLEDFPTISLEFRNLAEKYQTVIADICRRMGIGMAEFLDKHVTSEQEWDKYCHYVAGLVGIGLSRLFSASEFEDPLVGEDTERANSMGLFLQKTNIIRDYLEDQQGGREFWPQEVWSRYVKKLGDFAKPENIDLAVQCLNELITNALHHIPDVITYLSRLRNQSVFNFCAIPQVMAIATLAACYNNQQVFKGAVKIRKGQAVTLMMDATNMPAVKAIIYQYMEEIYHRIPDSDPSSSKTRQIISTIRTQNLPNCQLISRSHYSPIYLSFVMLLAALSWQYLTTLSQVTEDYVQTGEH
UniProt Q658Y4, sequence (Q658Y4 whole entry, looked up): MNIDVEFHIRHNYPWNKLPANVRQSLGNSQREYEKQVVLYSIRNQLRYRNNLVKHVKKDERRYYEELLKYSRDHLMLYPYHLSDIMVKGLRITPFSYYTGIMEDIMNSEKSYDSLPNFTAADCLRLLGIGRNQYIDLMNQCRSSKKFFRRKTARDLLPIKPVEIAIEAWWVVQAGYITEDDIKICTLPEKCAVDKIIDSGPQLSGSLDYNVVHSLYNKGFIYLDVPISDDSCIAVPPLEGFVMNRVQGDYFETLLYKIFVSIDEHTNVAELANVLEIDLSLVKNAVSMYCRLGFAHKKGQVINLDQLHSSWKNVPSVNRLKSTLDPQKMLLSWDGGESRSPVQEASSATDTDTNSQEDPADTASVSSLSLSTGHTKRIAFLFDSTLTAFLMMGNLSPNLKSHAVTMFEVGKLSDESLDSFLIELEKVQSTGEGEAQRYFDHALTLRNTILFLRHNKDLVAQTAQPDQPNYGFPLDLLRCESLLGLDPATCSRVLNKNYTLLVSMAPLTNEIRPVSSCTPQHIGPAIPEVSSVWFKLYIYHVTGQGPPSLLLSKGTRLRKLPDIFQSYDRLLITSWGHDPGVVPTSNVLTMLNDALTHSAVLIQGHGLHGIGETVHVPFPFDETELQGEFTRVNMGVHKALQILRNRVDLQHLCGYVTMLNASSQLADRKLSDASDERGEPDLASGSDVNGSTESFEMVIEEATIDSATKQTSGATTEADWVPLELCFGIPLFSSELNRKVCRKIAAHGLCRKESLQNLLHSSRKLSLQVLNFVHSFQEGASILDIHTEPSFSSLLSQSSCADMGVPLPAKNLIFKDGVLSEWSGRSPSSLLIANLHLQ
UniProt P08754, sequence (P08754 whole entry, looked up): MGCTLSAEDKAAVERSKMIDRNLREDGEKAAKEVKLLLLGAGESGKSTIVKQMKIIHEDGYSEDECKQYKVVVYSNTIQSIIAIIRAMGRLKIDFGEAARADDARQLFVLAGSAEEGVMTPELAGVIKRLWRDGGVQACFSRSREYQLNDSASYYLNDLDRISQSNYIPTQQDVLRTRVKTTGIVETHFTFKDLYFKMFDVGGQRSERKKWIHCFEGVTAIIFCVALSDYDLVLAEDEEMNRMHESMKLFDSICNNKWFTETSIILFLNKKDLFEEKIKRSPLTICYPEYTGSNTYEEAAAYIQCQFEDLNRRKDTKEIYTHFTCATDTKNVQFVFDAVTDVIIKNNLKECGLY

Row | Target | log2 fold change [1] | log2 fold change [2] | log2 fold change [3] | log2 fold change [4] | log2 fold change [5] | log2 fold change [6] | log2 fold change [7] | log2 fold change [8] | log2 fold change [9] | log2 fold change [10]
1 | FAM91A1 (UniProt Q658Y4) | 0.092 | -0.025 | -0.025 | 0.076 | -0.198 | -0.041 | 0 | 0.134 | 0.018 | 0.083
2 | FBXO42 (UniProt Q6P3S6) | -0.103 | -0.009 | -0.108 | -0.064 | -0.093 | -0.169 | 0.011 | -0.051 | -0.038 | 0.086
3 | FDFT1 (UniProt P37268) | 0.001 | 0.007 | -0.025 | -0.028 | -0.015 | -0.083 | 0.077 | -0.042 | 0.012 | -0.06
4 | HOMER1 (UniProt Q86YM7) | 0.104 | 0.009 | -0.043 | 0.004 | 0.03 | 0.034 | -0.088 | -0.225 (active) | 0.038 | 0.093
5 | IGF2BP2 (UniProt Q9Y6M1) | -0.168 | 0.048 | -0.011 | 0.209 | 0.037 | -0.249 | 0.106 | 0.477 | 0.087 | -0.054
6 | IFT74 (UniProt Q96LB3) | 0.067 | 0.146 | 0.02 | 0.27 | -0.095 | 0.191 | 0.076 | -0.024 | -0.085 | 0.071
7 | GNAI3 (UniProt P08754) | -0.007 | 0.083 | 0.027 | 0.066 | 0.083 | 0.006 | -0.03 | 0.024 | 0.02 | 0.038
8 | GPKOW (UniProt Q92917) | -0.016 | -0.005 | -0.172 | -0.08 | -0.026 | -0.184 | 0.006 | 0.047 | -0.034 | 0.056
9 | HECTD1 (UniProt Q9ULT8) | -0.076 | -0.027 | 0.001 | 0.054 | -0.048 | -0.091 | 0.141 | 0.079 | 0.026 | -0.158
10 | GLS isoform 3 (UniProt O94925) | 0.011 | -0.15 | -0.046 | -0.19 | -0.547 (active) | -0.034 | -0.04 | -0.088 | 0 | -0.068
11 | H1FX (UniProt Q92522) | -0.171 | 0.077 | 0.231 | 0.204 | 0.031 | 0.13 | 0.09 | 0.246 | 0.02 | -0.718 (active)
12 | HIST2H2BF isoform 2 (UniProt Q5QNW6) | -0.165 | 0.148 | -0.054 | 0.162 | 0 | -0.047 | 0.226 | 0.422 | 0.002 | 0.601
13 | GTF2A1 (UniProt P52655) | 0.068 | 0.03 | 0.013 | -0.142 | -0.106 | 0.022 | -0.06 | 0.035 | 0.014 | -0.415 (active)
14 | GATD1 (UniProt Q8NB37) | -0.069 | 0.106 | -0.099 | -0.026 | 0.01 | 0.026 | 0.104 | 0.141 | 0.032 | 0
15 | HNRNPUL1 (UniProt Q9BUJ2) | -0.055 | 0 | -0.072 | 0.005 | 0.027 | 0.007 | 0.035 | 0.01 | 0.014 | -0.096
16 | GMEB1 (UniProt Q9Y692) | -0.033 | -0.031 | -0.021 | 0.01 | -0.039 | -0.044 | -0.031 | 0.022 | 0.011 | -0.297 (active)
17 | HNRNPK isoform 2 (UniProt P61978) | -0.014 | -0.014 | -0.161 | -0.054 | -0.025 | -0.283 (active) | 0.003 | -0.033 | 0.005 | -0.062
18 | FKBP3 (UniProt Q00688) | 0.01 | 0.009 | 0.016 | 0.001 | -0.028 | 0.023 | -0.014 | -0.057 | -0.033 | -0.004
19 | GSR (UniProt P00390) | 0.037 | -0.005 | -0.011 | -0.021 | -0.015 | 0.082 | 0.023 | -0.05 | -0.005 | -0.003
20 | GTF2E2 (UniProt P29084) | -0.041 | -0.008 | -0.104 | -0.012 | -0.033 | -0.137 | 0.075 | 0.056 | 0.001 | 0.056
21 | GNPAT (UniProt O15228) | 0.026 | -0.007 | -0.017 | 0.02 | -0.053 | -0.018 | -0.014 | -0.018 | 0.004 | 0.024
22 | HRAS (UniProt P01112) | 0.093 | 0.143 | 0.065 | 0 | -0.004 | 0.047 | 0.13 | -0.059 | -0.013 | -0.121
23 | GEMIN2 (UniProt O14893) | -0.046 | 0.055 | -0.061 | 0.049 | -0.307 |  | 0.012 | -0.096 | 0.044 | 
24 | FIS1 (UniProt Q9Y3D6) | 0.029 | 0.003 | 0.067 | -0.036 | 0.029 | -0.023 | -0.025 | -0.074 | 0.004 | -0.031
25 | GSK3B isoform 2 (UniProt P49841) | 0.017 | 0.019 | 0.144 | -0.005 | -0.07 | 0.004 | -0.031 | -0.022 | -0.008 | -0.017
26 | HIST2H3A (UniProt Q71DI3) | -0.269 | 0.081 | -0.012 | 0.292 | -0.021 | -0.225 | 0.18 | 0.29 | 0.002 | 0.727
27 | GBE1 (UniProt Q04446) | -0.241 | -0.026 | -0.102 | 0.051 | -0.074 | -0.23 | 0.027 | 0.186 |  | 0.04
28 | HNRNPUL2 (UniProt Q1KMD3) | -0.033 | -0.022 | -0.014 | -0.033 | 0.024 | 0.117 | 0.054 | 0.107 | -0.009 | 0.023
29 | GABARAPL2 (UniProt P60520) | 0.107 | -0.018 | -0.076 | 0.008 | -0.028 | -0.269 (active) | -0.007 | -0.103 | 0.016 | -0.015
30 | GTF2H3 (UniProt Q13889) | -0.06 | 0.056 | 0.063 | 0.049 | 0.006 | 0.011 | 0 | 0.06 | -0.074 | 0.02
